The sample as a whole holds a higher share of hits than the screen did.
Dicer processing: inhibitors of human Dicer processing of pre-microRNA. cat-ELCCA pre-miR-21 Dicer processing, chemiluminescence; active compounds read high. z-score at 25 µM. 47,000 tested, 6% active; in the data active = z-score above about 3, passing the limit was not always enough;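 note: higher signal means more uncleaved substrate so more Dicer inhibition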
Numbers stand for hits; n = inactive.

SMILES	Dicer processing
Oc1ccccc1C1CCCCC1c1ccccc1 (configuration not stated)	4.7
CN(C)c1c(F)cc(C(N)=O)cc1F	3.39
O=C(Nc1ccc(F)c(Cl)c1)c1cc2nc(-c3ccco3)cc(C(F)(F)F)n2n1	n
Cc1ccc(Nc2nc(-c3ccccc3)cs2)nc1	n
Cc1c(Cc2ccc(Cl)c(Cl)c2)c(=O)oc2cc(OS(=O)(=O)c3ccc(Cl)cc3)ccc12	n
Cc1nc2cc(Cl)ccc2c(=O)n1CC1CCCO1 (configuration not stated)	n
Cc1ccc(C)n1-c1ccc(O)c(C(=O)O)c1	32.5
CCc1cccc(CC)c1NC(=S)NN	3.07
O=C(O)CCC(=O)Nc1ccc(OC(F)(F)F)cc1Br	n
O=c1oc2c(c(O)c1Cc1ccccc1)c(=O)[nH]c1ccccc12	n
CCCOc1cccc(-c2nnc(N)s2)c1	n
CCCCNc1c([N+](=O)[O-])c(=O)sc2ccccc12	7
O=C(Nc1nc2n(n1)C(c1ccc(Cl)cc1)C=C(c1ccccc1)N2)c1cccs1 (configuration not stated)	n
O=C1NC(=S)S/C1=C\c1ccc([N+](=O)[O-])s1	n
O=C1c2cccnc2C(=O)N1c1cccc(-c2nc3ccccc3o2)c1	n
COC(=O)c1c(C)[nH]c(C)c1-c1ccn[nH]1	n
Cc1nc(SCC2CC2)[nH]c(=O)c1Cc1ccc(Cl)c(Cl)c1	n
CSc1sc(-c2ccnc(SCc3c(Cl)cccc3Cl)n2)c2c1C(=O)CCC2	3.5
COC(=O)c1ccc([N+](=O)[O-])cc1Cl	n
CC(=O)N/C(=C/c1ccc(C)c(C)c1)C(=O)O	n
COc1ccc2[nH]c(C(=O)N3CCCN(C(=O)c4cccs4)CC3)cc2c1	n
CC(C)C[C@H](NC(=O)[C@@H](O)[C@H](N)Cc1ccccc1)C(=O)O	n
CCCCCCCC1N[C@H](C(=O)O)CS1 (some centres not stated)	n
Cn1ccnc1Sc1cnc(=S)[nH]c1-c1ccc(Cl)cc1	n
O=c1c2ccccc2cnn1-c1ccc(F)cc1	n
SMILES	Dicer processing
COC(=O)C(CCSC)NC(=O)c1cc2c(n(-c3ccccc3)c1=O)CCCC2=O (configuration not stated)	n
O=C(O)CNC(=O)c1c(F)cccc1F	n
COc1cc(OC)cc(-c2nc3n(n2)C(c2ccccc2)C2=C(CCCC2=O)N3)c1 (configuration not stated)	n
NC1=NC(c2ccc(Cl)cc2)n2c(nc(=O)c3ccccc32)N1 (configuration not stated)	n
Fc1ccccc1CN1CCN(C2CCCCC2)CC1	4.1
Nc1nc(SCCCC(=O)NCCO)nc2sc3c(c12)CCCC3	5.5
O=C(NC(=O)N1CCSC1)c1ccccc1Cl	n
O=C(O)C(Cc1c[nH]c2ccccc12)N1C(=O)C2CCCCC2C1=O (configuration not stated)	n
CCC(Nc1n[nH]c(=O)[nH]c1=O)C(=O)OC (configuration not stated)	3.22
Cc1ccc2c(c1)-c1cc(C)nn1C(c1ccc(O)c(O)c1)N2 (configuration not stated)	3.5
CCOC(=O)C(C)c1nc2ccccc2[nH]c1=O (configuration not stated)	n
Cc1c(S(=O)(=O)N(C)c2ccccc2)sc2ccc(Cl)cc12	n
Cc1ccc(/C=N/NC(=O)Cn2nc3n(c2=O)-c2ccccc2SC3)o1	n
CN(C)/C=C(\C#N)C(=O)NC1CCCCC1	n
Cc1sc(NC(=O)c2ccc(C(C)(C)C)cc2)c(C#N)c1C	n
CCCCNC(=O)NS(=O)(=O)c1cc(Cl)sc1Cl	n
Fc1ccc(Nc2nc(-c3ccncc3)cs2)cc1	n
CC(C)(C)OC(=O)NCCN=Cc1ccc(O)cc1	n
Cc1cccc(C)c1NC(=O)c1c(C(F)(F)F)ccnc1SCCN(C)C	n
COCCOC(=O)C1=C(C)N=C2SCCC(=O)N2C1c1cccc(F)c1 (configuration not stated)	n
Cc1nn2c(C(F)(F)F)cc(-c3ccc(Cl)cc3)nc2c1Cl	n
COc1cccc(C2=NN3C(C2)c2cc(Br)ccc2OC3c2cccnc2)c1 (configuration not stated)	7.2
CN(C)c1ccc(C=Nc2ccc(C(=O)O)c(O)c2)cc1	n
O=C1NN(C(=O)Nc2ccc(Br)cc2)[C@@H](c2ccccc2)[C@@H]1c1ccccc1	n
Cc1cc(C)nc(SCC2=NN(c3nc(C)cc(C)n3)C(=O)C2)n1	4
SMILES	Dicer processing
Cn1ncc(Br)c1NC(=O)/C=C/C(=O)O	n
Cn1c(=O)c2c(nc(NCCO)n2CC(O)COc2ccccc2)n(C)c1=O (configuration not stated)	n
O=C1c2cccc3cccc(c23)C(=O)N1Nc1ccccc1	n
COc1ccc(-c2cc(C(F)(F)F)n3nc(C(N)=O)cc3n2)cc1OC	n
COc1cc2ncnc(N3CC(C)OC(C)C3)c2cc1OC (configuration not stated)	n
COc1ccc(C2=NN3C(C2)c2ccccc2OC3c2ccncc2)cc1 (configuration not stated)	n
CC(=O)Oc1cccc(N2C(=O)C3C4c5ccccc5C(c5ccccc54)C3C2=O)c1 (configuration not stated)	n
CC(=O)C1C(=O)c2c(Cl)c(Cl)c(Cl)c(Cl)c2C1=O	5.12
O=C1c2cccc3c(N4CCOCC4)ccc(c23)C(=O)N1c1cccc(O)c1	n
CN(C)C(=S)SCc1ccccc1C(=O)Oc1c(Cl)cccc1Cl	3.6
COc1ccc(NC(=O)c2cc(C(F)(F)F)cc(C(F)(F)F)c2)cn1	n
N#Cc1sc(-c2ccc(F)cc2)cc1N=Cc1cccc([N+](=O)[O-])c1	n
Cc1cccnc1Nc1nc(-c2cccnc2)cs1	n
CCOC(=O)c1ccc(N2C(=O)CS(=O)(=O)CC2=O)cc1	n
CC(c1ccccc1)C1CC(=O)N(Cc2ccco2)C1=O (configuration not stated)	n
CSC(=NC(C)(C)CO)Nc1c(C)cccc1C	4.8
CN(C)C(=O)C(=O)c1c[nH]c2ccc(Br)cc12	n
Cc1nn(C)c(N/N=C/c2cc(Br)cs2)c1[N+](=O)[O-]	n
COC(=O)CNC(=O)Cn1cnc2c1c(=O)n(C)c(=O)n2C	n
COC(=O)c1ccc(Cn2nc(C)c([N+](=O)[O-])c2C)o1	n
CCCCCOC(=O)Cn1c(=O)oc2ccc(C)cc21	n
CCOc1cccc(C2Nc3c(C)cccc3-c3cc(C)nn32)c1O (configuration not stated)	n
C=CCNc1oc(-c2ccc(F)cc2)nc1C#N	n
CC1=C(C(=O)OCCOC(C)C)C(c2ccc3c(c2)OCO3)C2=C(CC(c3cccs3)CC2=O)N1 (configuration not stated)	n
CSc1ccccc1NC(=O)Cn1cnc([N+](=O)[O-])n1	n
Oc1ccccc1C1=NN2C(C1)c1cc(Cl)ccc1OC2c1ccncc1 (configuration not stated)	n
CCOC(=O)c1cc(C)ccc1NC(=S)Nc1cccc(Cl)c1	n

Screening results as filed in PubChem BioAssay.
